Screens: PubChem, National Center for Advancing Translational Sciences (NCATS)
Only a selection was taken, and hits are over-represented in it overall.
Giardia FBPA inh = inhibitors of Giardia lamblia fructose-1,6-bisphosphate aldolase; purified Giardia FBPA; Potency, µM (top dose mostly 59.6 µM), for the others: top-dose activity, negative = inhibition, hits mostly inhibitors; 290,000 tested, 0.71% active; also: potency is read from the fitted curve at half-maximal effect; % is scaled to controls: 0 for no effect and ±100 for the full control effect; nearly all actives have a fitted effect of over 55% in size
Target sequence (A8B2U2 whole entry, looked up): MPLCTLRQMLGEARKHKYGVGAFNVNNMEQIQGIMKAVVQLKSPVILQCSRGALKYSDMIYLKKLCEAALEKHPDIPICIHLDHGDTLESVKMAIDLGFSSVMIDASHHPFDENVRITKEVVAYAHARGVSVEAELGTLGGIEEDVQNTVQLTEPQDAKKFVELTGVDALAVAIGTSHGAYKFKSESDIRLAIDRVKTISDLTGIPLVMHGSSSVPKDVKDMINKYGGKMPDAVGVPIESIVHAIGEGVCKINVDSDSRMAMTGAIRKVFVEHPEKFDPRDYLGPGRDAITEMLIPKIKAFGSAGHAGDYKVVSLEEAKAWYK
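40 nM FBPA preincubated 10 min at RT with compound (up to 57.5 uM final), then substrate plus GAPDH/TPI/NAD/arsenate coupling and diaphorase/resazurin added. Fluorescence read after 20 min at RT, 525/598 nm.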
LmPK inhibitor = LmPK (Leishmania mexicana) enzyme inhibition; purified LmPK, Kinase-Glo ATP luminescence, 1 h; Potency, µM (series often up to 57.5 µM), without a hit: at the top dose activity change, negative = inhibition, actives largely listed as inhibitors; 290,000 tested, 0.37% active; AID 1721; also: potency is read from the fitted curve at half-maximal effect; % is scaled to controls: 0 for no effect and ±100 for the full control effect
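Purified LmPK (0.1 nM) with 0.5 mM PEP and 0.1 mM ADP in imidazole buffer pH 7.2 with MgCl2/KCl, 1 h at room temperature. ATP formed was read by luciferase luminescence and normalized to no-enzyme and uninhibited controls.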
Shiga inhibitor = blocks Shiga toxin action in Vero cells. Vero cells, Shiga toxin protein synthesis inhibition reporter. 290,000 tested, 9.2% active. inhibition, % at 38.7 µM; in the data active = inhibition mostly above about 28%, no sharp cut-off; inactive = mostly below about 43%; also: 0% is about no effect
TbPYK inhibitor = blocks Trypanosoma brucei pyruvate kinase; AID 624173; Q57TT1; TbPYK enzyme, Kinase-Glo Plus ATP luminescence, 45 min; 410,000 tested, 0.12% active; Potency, µM (series often up to 76.8 µM), without a hit: at the highest dose activity, negative = inhibition, hits mostly inhibitors; also: potency is read from the fitted curve at half-maximal effect; % is scaled to controls: 0 for no effect and ±100 for the full control effect; nearly all actives have a fitted effect of over 50% in size
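Quantitative HTS: titrated library compounds versus trypanosomal pyruvate kinase in TEA buffer (pH 7.2) containing KCl, MgCl2, BSA and Tween-20. Reactions were initiated with ADP, 130 uM final. Kinase-Glo Plus luminescence was read after 45 min at RT.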
Sm TGR block = blocks Schistosoma mansoni thioredoxin glutathione reductase. AID 485364. Potency, µM (highest dose often 114 µM), inactives show at the highest dose activity change, negative = inhibition, hits mostly inhibitors. purified TGR, DTNB reduction, TNB absorbance 405 nm. 360,000 tested, 3% active. Q962Y6; also: potency is read from the fitted curve at half-maximal effect; % is scaled to controls: 0 for no effect and ±100 for the full control effect; nearly all actives have a fitted effect of over 60% in size
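First, TGR (20 nM dispensed) and NADPH were mixed with compound. Second, a 15 min room-temperature incubation followed. Third, further NADPH and then DTNB were added to start the reaction. Finally, TNB absorbance was monitored kinetically.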
Cycloheximide cs = counter-screen hit for Shiga toxin inhibitors, cycloheximide. 300,000 tested, 12% active. cell reporter, cycloheximide protein synthesis inhibition counterscreen. max response, %; in the data active = max response mostly above about 13%, no sharp cut-off; inactive = mostly below about 14%; also: read at 38.3 µM for the half of the compounds with a filed dose; 0% is about no effect
Active calls of the source: *; u = inconclusive; x = no result given; [ ] = another dose, or the depositor's remark. Unless noted, calls follow the shape of the dose curve; as a rule, active = well fitted curve in the direction sought with a large enough effect; inconclusive = small, poorly fitted or top-dose-only effect, or another doubt; inactive = no such curve, though single readings can be large; an effect the other way counts as inactive or inconclusive.

SMILES	Giardia FBPA inh	LmPK inhibitor	Shiga inhibitor	TbPYK inhibitor	Sm TGR block	Cycloheximide cs
COc1ccccc1OCCNC(=O)c1ccc(Br)cc1	-5.3%	2.0%	61.8*	2.9%	-26.7%	36.4*
CCOC(=O)N1CCC(=NNC(=O)c2ccccc2F)CC1	-5.0%	-2.6%	25.3*	u	3.0%	49.0*
CCNC(=O)N1CCCC(C(=O)c2ccc3cc(OC)ccc3c2)C1 (stereo not drawn)	-1.2%	-1.7%	25.7	8.6%	-6.5%	20.0*
C[C@H](CO)N1C[C@H](C)[C@@H](CN(C)S(C)(=O)=O)Oc2c(NC(=O)c3ccncc3)cccc2C1=O	x	x	x	-10.5%	x	x
N#Cc1c(-c2ccccc2)ccnc1Oc1ccccc1	9.4%	0.0%	58.6*	-5.6%	-13.1%	24.1*
Cc1ccc(CNC(=O)Nc2ccccc2)cc1	6.3%	0.9%	123.4*	-5.6%	7.9%	33.3*
N#CC1(c2ccc(NC(=O)c3ccccc3)cc2)CCCC1	-14.9%	u	134.7*	x	2.1%	47.3*
COc1ccc(S(=O)(=O)N2CCN(C(=O)C3CC(=O)N(c4ccccc4F)C3)CC2)cc1OC (stereo not drawn)	x	x	x	6.3%	x	x
Cc1cc(C(=O)Nc2ccc(N3CCOCC3)c(Cl)c2)c(C)o1	-26.6%	-22.1%	41.7*	3.7%	-23.6%	33.7*
COc1ccc(Cc2nnc(NC(=O)Nc3ccccc3)s2)cc1OC	0.5%	-0.4%	3.5	-3.2%	13.9%	0.7
C/C(=N\N=C(N)N)c1cccc([N+](=O)[O-])c1	0.3%	-1.3%	-1.9	-10.7%	-2.0%	-5.5
CC1=NN(c2ccc(Br)cc2)C(=O)/C1=C/c1ccc(-c2ccccc2C(=O)O)o1	0.7%	6.3%	x	0.6%	-22.9%	-1.3
O=C(CNCc1ccc(Cl)cc1)Nc1ccc(C(=O)N2CCCCCC2)cc1	u	3.5%	-6.2	28.7%	-15.5%	-5.7
C[C@H](CCCC(C)(C)O)[C@H]1CC[C@H]2[C@@H]3CC=C4C[C@@H](O)CC[C@]4(C)[C@H]3CC[C@]12C	x	x	x	5.9%	x	x
Cc1ccc2c(CNCc3ccc(C)o3)c(C(=O)O)n(Cc3ccc(F)cc3)c2c1	x	x	x	-2.9%	-12.1%	x
CCc1ccc(NC(=O)CCc2c(C)nn(-c3ccc(N4CCOCC4)nn3)c2C)cc1	x	-0.1%	45.0*	1.8%	11.6%	42.1*
CC1NC(=O)c2cc3ccccc3cc2-n2c1nc1ccc(F)cc1c2=O (stereo not drawn)	x	x	x	2.4%	x	x
O=C(O)Cc1sc(Nc2ccccc2)nc1-c1cccs1	5.9%	5.0%	64.8*	-17.9%	-19.8%	25.8*
Cc1cccc(C(=O)Nc2cccc(Br)c2)c1[N+](=O)[O-]	-13.6%	0.4%	6.9	2.5%	10.6%	9.3*
COc1ccccc1NC(=O)c1ccc2c(c1)OCO2	-4.8%	-10.1%	81.7*	-13.4%	8.1%	49.8*
COCCNC(=O)c1[nH]c(C(F)(F)F)nc1-c1ccccc1	x	x	x	1.7%	x	x
Cc1ccc(NC(=O)c2ccccc2NC(=O)CCC(=O)O)cc1	-2.4%	7.8%	19.5*	4.7%	-0.5%	44.9*
CCOc1ccc(NC(=S)NC(=O)Cc2ccccc2)cc1	-1.5%	-6.9%	8.9	-13.9%	u	8.7
Cc1nc(NC(=O)C2CC2)sc1C(=O)Nc1cccc(Cl)c1	-6.0%	-9.4%	-3.1	-20.1%	5.3%	1.1
N#C/C(=C\c1c[nH]c2ccccc12)C(=O)NC1CC1	-7.0%	-1.4%	36.3*	2.0%	-15.3%	56.3*
SMILES	Giardia FBPA inh	LmPK inhibitor	Shiga inhibitor	TbPYK inhibitor	Sm TGR block	Cycloheximide cs
Cc1nc2ncnn2c(C)c1CCC(=O)N1CCN(c2ccccc2)CC1	x	x	x	4.8%	0.3%	x
Cc1ccc(SCCC(=O)N2CCC(C)CC2)cc1	1.0%	0.3%	73.3*	0.9%	-3.0%	34.4*
CC(C)(C)S(=O)(=O)c1cnc2c(-c3ccc(Cl)cc3)cnn2c1N	u	-0.6%	-6.4	3.8%	0.0%	-3.7
O=C1C(O)CCN1Cc1ccccc1 (stereo not drawn)	x	x	x	-12.1%	x	x
CC1(C)CC(NC(=O)Nc2ccc([N+](=O)[O-])cc2)CC(C)(C)N1	5.7%	0.1%	18.3	0.9%	-9.8%	-3.4
O=C(Nc1cccc(Cl)c1)OC1CN2CCC1CC2 (stereo not drawn)	-10.8%	4.5%	55.6*	1.0%	38.9%	25.6*
CC1CCCC(NC(=O)CN2CCN(S(=O)(=O)c3cccs3)CC2)C1C (stereo not drawn)	x	x	x	-0.9%	-11.2%	x
O=C(CCNC(=O)c1ccccc1Cl)Nc1nc2ccccc2s1	-0.2%	-0.7%	143.3*	-8.8%	-12.9%	36.9*
CCC(=O)NNc1nc2c(C)c(C)ccc2s1	0.1%	0.0%	-2.5	-10.8%	-14.9%	10.7
O=C(Nc1ccccc1)N1CCC2(CC1)CCN(C(=O)c1ccncc1)CC2	-1.6%	x	x	6.8%	x	x
O=C(NCCCn1ccnc1)c1cc2ccccc2oc1=O	3.2%	-3.2%	-3.2	8.7%	-8.2%	13.4*
Cc1ccc2nc(-c3ccc(Cl)c(NC(=O)c4cccnc4)c3)oc2c1	x	x	x	-1.0%	4.6%	x
COc1ccccc1-n1cnc2cc(NCc3cccs3)ccc21	-4.7%	2.5%	44.2*	-11.4%	2.7%	23.2*
COc1cccc(Cn2c(=O)c(CCc3ccccc3)nc3cncnc32)c1	-6.3%	x	x	x	x	x
C=C1C(=O)OC(CCCCCCCC)C1C(=O)O (stereo not drawn)	u	x	-9.4	x	x	-4.0
COc1ccccc1OCc1nc(-c2ccc([N+](=O)[O-])cc2)no1	-0.6%	-9.1%	39.2*	-9.2%	5.5%	24.5*
COc1ccc(C(=O)C(CN2CCCC2)c2ccccc2)cc1 (stereo not drawn)	-3.9%	3.5%	9.2	2.7%	-5.2%	24.9*
O=C(CC1CCCCC1)NCc1ccc(Cl)cc1	15.4%	4.3%	x	1.9%	0.7%	27.2*
COc1ccc2[nH]c3c(=O)n(CCCCC(=O)NCCN4CCCC4)c(=S)[nH]c3c2c1	-13.6%	7.08µM*	-7.3	6.31µM*	45.2%	-4.8
CCOC(=O)C1CCN(C(=O)Nc2ccc(NC(=O)C3CCN(C(=O)OCC)CC3)cc2)CC1	3.6%	-11.4%	-15.5	-10.3%	-4.1%	-1.3
CCc1nc2ccc(C(=O)N3CCCCC3)cn2c1N(CCC(C)C)CCN(C)C	x	x	x	-1.1%	x	x
Fc1ccc(-c2ccc(CNCc3ccccn3)o2)cc1	19.2%	-1.5%	x	3.5%	-22.5%	25.5*
O=C(c1cccc(C(F)(F)F)c1)C1CCCN(C(=O)Cn2cncn2)C1 (stereo not drawn)	x	6.0%	4.3	0.2%	3.3%	13.4*
C=CCn1c(N)c(C(=O)Nc2ccc(C)cc2)sc1=S	-5.8%	3.4%	14.6	-12.0%	0.0%	30.1*
CC(C)(C)OC(=O)N[C@@H](Cc1ccccc1)[C@H](O)c1ccco1	-5.5%	8.0%	40.0	-6.2%	u	20.2*
